# Compound activity as filed in PubChem.
# In the library only some 18% were active in any assay of this set; here they are far more common.
# TDP1 cell noCPT – qHTS for Inhibitors of human tyrosyl-DNA phosphodiesterase 1 (TDP1): qHTS in cells in absence of CPT; AID 686978, 2013; Potency, µM (highest dose often 46.2 µM), for inactives: at the top dose activity change, negative = growth inhibition, usual class: inhibitors; DT40 Tdp1-/- hTDP1 cells, no CPT, ATP luminescence, 48 h; hit rate 15% among 420,000; also: nearly all actives have a fitted effect of over 55% in size
#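 Readout: luminescence from CellTiter-Glo after 30 min in the dark at RT. Cells: DT40 Tdp1-/- with stable hTDP1, 400/well. Exposure: compounds alone, ≥48 hr, 37 °C.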
# TDP1 cell CPT – qHTS for Inhibitors of human tyrosyl-DNA phosphodiesterase 1 (TDP1): qHTS in cells in presence of CPT. hit rate 12% among 420,000. AID 686979, 2013. Potency, µM (highest dose often 46.2 µM), without a hit: top-dose activity change, negative = growth inhibition, hits mostly inhibitors. chicken DT40 Tdp1-/-;hTDP1 cells + 20 nM CPT, ATP luminescence, 48 h; also: nearly all actives have a fitted effect of over 55% in size
#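 Chicken DT40 Tdp1-/- cells stably complemented with human TDP1 were seeded at 400 cells/well in medium containing 20 nM camptothecin, exposed to pin-transferred compounds, and grown at 37 °C for at least 48 hr. Viability was read as ATP luminescence.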
# TDP1 block – qHTS Assay for Inhibitors of Tyrosyl-DNA Phosphodiesterase (TDP1). AID 485290, 2010. Tyrosyl-DNA phosphodiesterase 1 (Homo sapiens), Q9NUW8. hit rate 0.28% among 350,000. Potency, µM (doses to about 130 µM), inactives show at the top dose activity change, negative = inhibition, actives largely listed as inhibitors. recombinant TDP1, AlphaScreen DNA substrate cleavage; also: nearly all actives have a fitted effect of over 40% in size
#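 Tdp1 1 nM final; 15 min RT w/ cpd; substrate 15 nM, 5 min; beads 10 ug/ml, 10 min; AlphaScreen read. Neg ctrl: no enzyme.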
# PLK1 PBD inh – qHTS for Inhibitors of PLK1-PDB (polo-like kinase 1 - polo-box domain): Primary Screen. Serine/threonine-protein kinase PLK1 (Homo sapiens), P53350. Plk1 PBD binding of FITC phosphopeptide, fluorescence polarization. Potency, µM, without a hit: max response, negative = inhibition, actives largely listed as inhibitors. hit rate 2.8% among 360,000; also: series mostly up to about 57 µM; nearly all actives have a fitted effect of over 65% in size
# Target sequence (P53350 whole entry, looked up, the tested form may be a part): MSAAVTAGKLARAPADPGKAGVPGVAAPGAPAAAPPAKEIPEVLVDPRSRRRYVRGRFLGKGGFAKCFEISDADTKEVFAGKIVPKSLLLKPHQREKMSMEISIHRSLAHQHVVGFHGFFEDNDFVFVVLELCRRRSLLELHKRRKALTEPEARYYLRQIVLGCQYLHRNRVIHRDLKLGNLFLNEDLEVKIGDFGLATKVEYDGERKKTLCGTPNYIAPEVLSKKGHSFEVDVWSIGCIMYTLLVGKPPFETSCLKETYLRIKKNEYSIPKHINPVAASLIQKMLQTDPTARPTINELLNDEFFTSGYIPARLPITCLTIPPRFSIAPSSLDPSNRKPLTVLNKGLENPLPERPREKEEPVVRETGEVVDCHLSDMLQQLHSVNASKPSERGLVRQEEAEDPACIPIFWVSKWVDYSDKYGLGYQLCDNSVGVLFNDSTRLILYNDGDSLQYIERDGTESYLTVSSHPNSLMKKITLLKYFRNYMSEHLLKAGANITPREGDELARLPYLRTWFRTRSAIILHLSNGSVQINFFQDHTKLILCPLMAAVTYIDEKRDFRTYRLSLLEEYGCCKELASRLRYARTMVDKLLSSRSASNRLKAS
# KAT2A inh – qHTS Assay for Inhibitors of GCN5L2; GCN5L2 HAT assay, ThioGlo1 CoA-SH fluorescence; hit rate 0.21% among 390,000; AID 504327, 2011; Histone acetyltransferase KAT2A (Homo sapiens), Q92830; Potency, µM (doses to about 58.9 µM), for inactives: top-dose activity change, negative = inhibition, hits mostly inhibitors
#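 Titration-based screen in which CoA formation is detected via maleimide probe ThioGlo1 (50uM) turning fluorescent on thiol reaction; substrates H3(1-25) 75uM and acetyl-CoA 70uM, GCN5L2 20nM, 20 min incubation at room temperature.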
# VDR inh – Inhibitors of the vitamin D receptor (VDR): qHTS | Vitamin D3 receptor (Homo sapiens), P11473 | VDR-SRC2-3 peptide fluorescence polarization, 2 h | Potency, µM, inactives show max response, negative = inhibition, most hits filed as inhibitors | hit rate 0.93% among 400,000
#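 After 23 nl compound addition and a short centrifugation, plates sat for 2 hours at ambient temperature; polarization of fluorescence then indicated loss of VDR binding to peptide SRC2-3.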
# An asterisk follows results filed as active; ? = inconclusive; . = no result given; ! = not confirmed by another sample; [ ] = dose if it differs, or a comment. Calls follow the shape of the dose curve; as a rule, active = well fitted curve in the direction sought with a large enough effect; inconclusive = small, poorly fitted or top-dose-only effect, or another doubt; inactive = no such curve, though single readings can be large; an effect the other way counts as inactive or inconclusive. % is scaled to controls: 0 for no effect and ±100 for the full control effect; potency is read from the fitted curve at half-maximal effect.
SMILES,TDP1 cell noCPT,TDP1 cell CPT,TDP1 block,PLK1 PBD inh,KAT2A inh,VDR inh
COc1cc(C(=O)NS(=O)(=O)c2ccccc2C)ccc1Cc1cn(C)c2ccc(NC(=O)OC3CCCC3)cc12,-18.3%,-8.9%,2.1%,.,7.08µM*,50.1µM*
O=C(CSc1nc(=O)n(Cc2ccccn2)c2c1CCC2)Nc1ccccc1,-22.4%,0.2%,2.6%,.,7.5%,-4.2%
CN1CCN(c2ncc3c(n2)CCN(Cc2ccccc2Cl)C3)CC1,?,?,-1.2%,.,-1.3%,-3.0%
Cc1onc(-c2ccccc2)c1C(=O)Nc1nnc(CC(C)C)s1,-12.7%,-3.0%,1.8%,-8.6%,-15.6%,3.2%
Cc1ccc(C)c(N2CCN(C(=O)c3ccc(NC(=O)c4nsc5ccccc45)cc3)CC2)c1,18.4µM*,20.6µM*,2.7%,.,2.4%,-6.2%
CCOc1ccc(C(=O)NC(=S)Nc2ccccc2N2CCC(C)CC2)cc1[N+](=O)[O-],16.4µM*,?,8.6%,-5.1%,-10.2%,8.5%
COc1ccc(C(=O)NC(=S)Nc2ccc(N3CCOCC3)c(Cl)c2)cc1[N+](=O)[O-],20.6µM*,13µM*,3.4%,1.0%,-9.5%,14.7%
CCCCc1nc2c(c3c1C[C@H](C)OC3)CN(S(=O)(=O)c1c(C)noc1C)CC2,.,.,8.2%[21 µM],.,.,.
CCCCN1C(=N)N([C@@H](CCC)CN2CCC[C@H]2CN2C(N)=NC[C@H]2CC(C)C)C[C@H]1Cc1ccccc1,?,?,-7.4%,-7.0%,-1.8%,12.1%
Cc1cccc(-c2nsc(SCC(=O)N3CCCC3)n2)c1,?,-7.9%,3.9%,?,6.5%,4.8%
Cc1cccc2nc(COc3ccc(-c4ccccc4)cc3)cn12,.,.,4.8%,.,0.2%,.
COC(=O)c1nccc2c1[nH]c1ccccc12,23.1µM*,?,.,3.6%,?,2.0%
COc1ccc(NC(=O)c2ccc(CNS(=O)(=O)c3ccc4c(c3)C(C)(C)C(=O)N4C)cc2)cc1,?,?,0.0%,.,-11.5%,4.4%
C/C(=N\Nc1nc(Cl)c(Cl)cc1Cl)c1ccc(S(=O)(=O)NCc2ccco2)cc1,20.6µM*,?,5.5%,-9.4%,-0.2%,-4.7%
CCOc1ccccc1NC(=O)CSc1nnc(CNC(=O)c2c(F)cccc2Cl)o1,7.4%,5.2%,2.6%,-21.7%,-0.7%,4.4%
COc1ccc(-c2ccc(=O)n(CC(=O)Nc3ccccc3C(F)(F)F)n2)cc1,-11.7%,-9.4%,1.9%,.,-0.2%,6.0%
CCCN(CC(=O)Nc1ccccc1C)C(=O)c1ccc(-c2ccc([N+](=O)[O-])cc2)o1,20.6µM*,?,1.0%,?,-11.9%,?
COc1ccc(CCNc2ncnc3cc(OC)c(OC)cc23)cc1OC,6.51µM*,3.66µM*,5.4%,8.1%,-7.8%,14.3%
CCCn1c(CCC(=O)O)nc2cc(S(=O)(=O)N3CCCC3)ccc21,2.9%,-20.1%,.,-0.4%,-3.8%,7.9%
CCOc1ccc(-n2c(SCC(=O)N3CCC(C)CC3)nc3c([nH]c4ccccc43)c2=O)cc1,5.17µM*,2.06µM*,-3.3%,.,-2.6%,0.9%
CN1CCC(=C2c3ccccc3C=Cc3ccccc32)CC1,26.6µM*!,29.9µM*!,5.8%,0.3%,?,-19.9%
Nc1nc2cc3c(cc2cc1C(=O)NCc1ccc(F)cc1)OCO3,4.11µM*,16.4µM*,.,-10.7%,.,.
CN(Cc1cn[nH]c1-c1cc2ccccc2o1)CC1CCOCC1,-4.0%,-3.4%,.,0.7%,-1.0%,-12.7%
C=CC(=O)OCC(CO)(COC(=O)C=C)COC(=O)C=C,.,.,4.2%,.,.,.
CCCn1c(N)c(C(=O)CSc2nnc(C3CC3)n2Cc2ccccc2)c(=O)n(C)c1=O,-14.0%,-24.2%,0.3%,2.1%,-8.6%,16.6%
SMILES,TDP1 cell noCPT,TDP1 cell CPT,TDP1 block,PLK1 PBD inh,KAT2A inh,VDR inh
O=C(CN1CCN(Cc2ccccc2)CC1)Nc1ccccc1,7.8%,-19.6%,.,-8.3%,0.7%,-9.4%
Cc1cc(-c2ccccc2)nc(N/N=C/c2ccc(O)cc2O)n1,18.4µM*,?,8.6%,2.7%,1.4%,-8.2%
Cc1ccc(NC(=O)CSc2n[nH]c(-c3ccccn3)n2)cc1,-79.4%,5.8µM*,-0.1%,-4.8%,-5.1%,-21.2%
O=C1/C(=C/c2cccnc2)SC(=S)N1C1CCS(=O)(=O)C1 (centres undefined),9.2µM*,10.3µM*,7.9%,-16.3%,13.7%,-21.1%
COc1cc2nc(N3CCCC(O)C3)c(CNCc3ccccc3C(F)(F)F)cc2c(OC)c1OC (centres undefined),?,22.5%[9.04 µM],.,.,.,.
O=C(Nc1ccccc1C(=O)OCc1cc(=O)n2ccsc2n1)c1ccccc1Cl,1.6%,-2.4%,-3.8%,.,-7.0%,10.8%
Cc1ccc(S(=O)(=O)N2CCN(Cc3cccc(F)c3)CC2)cc1,-22.8%,-5.6%,.,-2.8%,.,12.7%
CC(=O)N1CCN(c2cc(-c3ccccc3)nc3cc(-c4cccc(Cl)c4)nn23)CC1,10.3µM*,20.6µM*,.,8.2%,.,.
O=C1CCc2cc(S(=O)(=O)Nc3ccc4ccccc4c3)ccc2N1,.,.,2.3%,.,.,.
CN(C1CCCCC1)S(=O)(=O)c1ccc2c(c1)c(=O)c(C(=O)O)cn2C,-4.0%,-19.3%,.,2.6%,.,.
Cc1cccc(-n2ncc3c2CCCC3NC(=O)C2=CC(=O)CC(C)(C)O2)c1C (centres undefined),8.2µM*,4.61µM*,2.4%[56.1 µM],-5.1%,0.2%,8.1%
COc1ccc(C2Nc3ccccc3C(=O)N2c2ccccc2F)cc1COc1ccc(NC(C)=O)cc1 (centres undefined),17.8µM*,11.2µM*,0.5%,.,.,-7.0%
CCOC(=O)C1CCN(c2ncnc3c2oc2ccccc23)CC1,16.4µM*,?,2.0%,-14.7%,-5.7%,-4.4%
Nc1c(C(=O)N/N=C/c2ccc(F)cc2)oc2nc(-c3ccccc3)cc(-c3ccco3)c12,10.3µM*,23.1µM*,.,26.3%,-12.1%,25.3%
CCCCCCCCSc1nnc2[nH]c(=O)cc(N)n12,?,?,3.7%,3.36µM*,-6.4%,?
O=c1c(-c2nnc(SCc3ccc(Cl)c(Cl)c3)o2)cccn1Cc1ccccc1,20.6µM*,?,-12.4%,-9.3%,-9.0%,-1.2%
CCOC(=O)c1ccc(CN(Cc2ccc(F)cc2)S(=O)(=O)c2ccc(F)cc2)cc1,?,-14.9%,2.6%,.,1.7%,-10.1%
